According to the supplement of paper PMC4466140:

target: AgAbp1; experiment: SPOT peptide array binding signal intensity (averaged, normalized) (arbitrary units (background-subtracted, floor 0; scale differs between SH3 domains)); higher = stronger binding of the SH3 domain to the peptide
Procedure: (§1)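 GST-tagged SH3 domains from S. cerevisiae (Sc), A. gossypii (Ag), C. albicans (Ca) and S. pombe (Sp) were incubated at 10 ug/ml overnight at 4 C on cellulose SPOT membranes carrying 292 synthetic 15-mer peptides mined from the S. cerevisiae proteome (cysteines replaced by serines). Binding was detected with anti-GST antibody, HRP secondary and chemiluminescence, quantified with Genespotter, and reported as normalized spot intensities averaged over biological replicates.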

Row | Binder | SPOT peptide array binding signal intensity
1 | QNTPPLPPKPKSPHL | 29

target: AgBbc1; experiment: as above
Procedure: as §1

Row | Binder | SPOT peptide array binding signal intensity
2 | QNTPPLPPKPKSPHL | 4.75

target: AgBem1-D1; experiment: as above
Procedure: as §1

Row | Binder | SPOT peptide array binding signal intensity
3 | QNTPPLPPKPKSPHL | ≤ 0

target: AgBzz1-D1; experiment: as above
Procedure: as §1

Row | Binder | SPOT peptide array binding signal intensity
4 | QNTPPLPPKPKSPHL | 30

target: AgBzz1-D2; experiment: as above
Procedure: as §1

Row | Binder | SPOT peptide array binding signal intensity
5 | QNTPPLPPKPKSPHL | 38

target: AgCyk3; experiment: as above
Procedure: as §1

Row | Binder | SPOT peptide array binding signal intensity
6 | QNTPPLPPKPKSPHL | ≤ 0

target: AgFus1; experiment: as above
Procedure: as §1

Row | Binder | SPOT peptide array binding signal intensity
7 | QNTPPLPPKPKSPHL | 17.5

target: AgHof1; experiment: as above
Procedure: as §1

Row | Binder | SPOT peptide array binding signal intensity
8 | QNTPPLPPKPKSPHL | 777

target: AgHse1; experiment: as above
Procedure: as §1

Row | Binder | SPOT peptide array binding signal intensity
9 | QNTPPLPPKPKSPHL | 39.5

target: AgLsb1; experiment: as above
Procedure: as §1

Row | Binder | SPOT peptide array binding signal intensity
10 | QNTPPLPPKPKSPHL | 1

target: AgLsb4; experiment: as above
Procedure: as §1

Row | Binder | SPOT peptide array binding signal intensity
11 | QNTPPLPPKPKSPHL | 60.5

target: AgMyo5; experiment: as above
Procedure: as §1

Row | Binder | SPOT peptide array binding signal intensity
12 | QNTPPLPPKPKSPHL | ≤ 0

target: AgNbp2; experiment: as above
Procedure: as §1

Row | Binder | SPOT peptide array binding signal intensity
13 | QNTPPLPPKPKSPHL | 6.5

target: AgRvs167; experiment: as above
Procedure: as §1

Row | Binder | SPOT peptide array binding signal intensity
14 | QNTPPLPPKPKSPHL | 1

target: AgSho1; experiment: as above
Procedure: as §1

Row | Binder | SPOT peptide array binding signal intensity
15 | QNTPPLPPKPKSPHL | 54

target: AgSla1-D1-D2; experiment: as above
Procedure: as §1

Row | Binder | SPOT peptide array binding signal intensity
16 | QNTPPLPPKPKSPHL | 2

target: AgSla1-D3; experiment: as above
Procedure: as §1

Row | Binder | SPOT peptide array binding signal intensity
17 | QNTPPLPPKPKSPHL | 1.5

target: CaAbp1-D1; experiment: as above
Procedure: as §1

Row | Binder | SPOT peptide array binding signal intensity
18 | QNTPPLPPKPKSPHL | 55

target: CaAbp1-D2; experiment: as above
Procedure: as §1

Row | Binder | SPOT peptide array binding signal intensity
19 | QNTPPLPPKPKSPHL | 226

target: CaBbc1; experiment: as above
Procedure: as §1

Row | Binder | SPOT peptide array binding signal intensity
20 | QNTPPLPPKPKSPHL | 41.5

target: CaBem1-D1; experiment: as above
Procedure: as §1

Row | Binder | SPOT peptide array binding signal intensity
21 | QNTPPLPPKPKSPHL | ≤ 0

target: CaBzz1-D1; experiment: as above
Procedure: as §1

Row | Binder | SPOT peptide array binding signal intensity
22 | QNTPPLPPKPKSPHL | 46.5

target: CaBzz1-D2; experiment: as above
Procedure: as §1

Row | Binder | SPOT peptide array binding signal intensity
23 | QNTPPLPPKPKSPHL | 48.2

target: CaCyk3; experiment: as above
Procedure: as §1

Row | Binder | SPOT peptide array binding signal intensity
24 | QNTPPLPPKPKSPHL | 1

target: CaFus1; experiment: as above
Procedure: as §1

Row | Binder | SPOT peptide array binding signal intensity
25 | QNTPPLPPKPKSPHL | ≤ 0

target: CaHof1; experiment: as above
Procedure: as §1

Row | Binder | SPOT peptide array binding signal intensity
26 | QNTPPLPPKPKSPHL | 3

target: CaHse1; experiment: as above
Procedure: as §1

Row | Binder | SPOT peptide array binding signal intensity
27 | QNTPPLPPKPKSPHL | 1110

target: CaLsb1; experiment: as above
Procedure: as §1

Row | Binder | SPOT peptide array binding signal intensity
28 | QNTPPLPPKPKSPHL | 0.5

target: CaLsb4; experiment: as above
Procedure: as §1

Row | Binder | SPOT peptide array binding signal intensity
29 | QNTPPLPPKPKSPHL | 521

target: CaMyo5; experiment: as above
Procedure: as §1

Row | Binder | SPOT peptide array binding signal intensity
30 | QNTPPLPPKPKSPHL | 4

target: CaNbp2; experiment: as above
Procedure: as §1

Row | Binder | SPOT peptide array binding signal intensity
31 | QNTPPLPPKPKSPHL | ≤ 0

target: CaRvs167; experiment: as above
Procedure: as §1

Row | Binder | SPOT peptide array binding signal intensity
32 | QNTPPLPPKPKSPHL | 5.67

target: CaRvs167-3; experiment: as above
Procedure: as §1

Row | Binder | SPOT peptide array binding signal intensity
33 | QNTPPLPPKPKSPHL | 6

target: CaSho1; experiment: as above
Procedure: as §1

Row | Binder | SPOT peptide array binding signal intensity
34 | QNTPPLPPKPKSPHL | 81

target: CaSla1-D1-D2; experiment: as above
Procedure: as §1

Row | Binder | SPOT peptide array binding signal intensity
35 | QNTPPLPPKPKSPHL | ≤ 0

target: CaSla1-D3; experiment: as above
Procedure: as §1

Row | Binder | SPOT peptide array binding signal intensity
36 | QNTPPLPPKPKSPHL | 3.5

target: ScAbp1; experiment: as above
Procedure: as §1

Row | Binder | SPOT peptide array binding signal intensity
37 | QNTPPLPPKPKSPHL | ≤ 0

target: ScBbc1; experiment: as above
Procedure: as §1

Row | Binder | SPOT peptide array binding signal intensity
38 | QNTPPLPPKPKSPHL | ≤ 0

target: ScBem1-D1; experiment: as above
Procedure: as §1

Row | Binder | SPOT peptide array binding signal intensity
39 | QNTPPLPPKPKSPHL | ≤ 0

target: ScBzz1-D1; experiment: as above
Procedure: as §1

Row | Binder | SPOT peptide array binding signal intensity
40 | QNTPPLPPKPKSPHL | ≤ 0

target: ScBzz1-D2; experiment: as above
Procedure: as §1

Row | Binder | SPOT peptide array binding signal intensity
41 | QNTPPLPPKPKSPHL | 4

target: ScCyk3; experiment: as above
Procedure: as §1

Row | Binder | SPOT peptide array binding signal intensity
42 | QNTPPLPPKPKSPHL | 1

target: ScFus1; experiment: as above
Procedure: as §1

Row | Binder | SPOT peptide array binding signal intensity
43 | QNTPPLPPKPKSPHL | 21

target: ScHof1; experiment: as above
Procedure: as §1

Row | Binder | SPOT peptide array binding signal intensity
44 | QNTPPLPPKPKSPHL | 196

target: ScHse1; experiment: as above
Procedure: as §1

Row | Binder | SPOT peptide array binding signal intensity
45 | QNTPPLPPKPKSPHL | ≤ 0

target: ScLsb1; experiment: as above
Procedure: as §1

Row | Binder | SPOT peptide array binding signal intensity
46 | QNTPPLPPKPKSPHL | 1

target: ScLsb2; experiment: as above
Procedure: as §1

Row | Binder | SPOT peptide array binding signal intensity
47 | QNTPPLPPKPKSPHL | 1

target: ScLsb3; experiment: as above
Procedure: as §1

Row | Binder | SPOT peptide array binding signal intensity
48 | QNTPPLPPKPKSPHL | 4390

target: ScLsb4; experiment: as above
Procedure: as §1

Row | Binder | SPOT peptide array binding signal intensity
49 | QNTPPLPPKPKSPHL | 52

target: ScMyo3; experiment: as above
Procedure: as §1

Row | Binder | SPOT peptide array binding signal intensity
50 | QNTPPLPPKPKSPHL | 2

target: ScMyo5; experiment: as above
Procedure: as §1

Row | Binder | SPOT peptide array binding signal intensity
51 | QNTPPLPPKPKSPHL | ≤ 0

target: ScNbp2; experiment: as above
Procedure: as §1

Row | Binder | SPOT peptide array binding signal intensity
52 | QNTPPLPPKPKSPHL | 7.5

target: ScPex13; experiment: as above
Procedure: as §1

Row | Binder | SPOT peptide array binding signal intensity
53 | QNTPPLPPKPKSPHL | 1360

target: ScRvs167; experiment: as above
Procedure: as §1

Row | Binder | SPOT peptide array binding signal intensity
54 | QNTPPLPPKPKSPHL | 57.2

target: ScSho1; experiment: as above
Procedure: as §1

Row | Binder | SPOT peptide array binding signal intensity
55 | QNTPPLPPKPKSPHL | 268

target: ScSla1-D1-D2; experiment: as above
Procedure: as §1

Row | Binder | SPOT peptide array binding signal intensity
56 | QNTPPLPPKPKSPHL | ≤ 0

target: ScSla1-D3; experiment: as above
Procedure: as §1

Row | Binder | SPOT peptide array binding signal intensity
57 | QNTPPLPPKPKSPHL | 4.5

target: SpAbp1-D1; experiment: as above
Procedure: as §1

Row | Binder | SPOT peptide array binding signal intensity
58 | QNTPPLPPKPKSPHL | ≤ 0

target: SpBbc1; experiment: as above
Procedure: as §1

Row | Binder | SPOT peptide array binding signal intensity
59 | QNTPPLPPKPKSPHL | ≤ 0

target: SpBzz1-D1; experiment: as above
Procedure: as §1

Row | Binder | SPOT peptide array binding signal intensity
60 | QNTPPLPPKPKSPHL | 302

target: SpBzz1-D2; experiment: as above
Procedure: as §1

Row | Binder | SPOT peptide array binding signal intensity
61 | QNTPPLPPKPKSPHL | 2.5

target: SpCyk3; experiment: as above
Procedure: as §1

Row | Binder | SPOT peptide array binding signal intensity
62 | QNTPPLPPKPKSPHL | ≤ 0

target: SpHof1; experiment: as above
Procedure: as §1

Row | Binder | SPOT peptide array binding signal intensity
63 | QNTPPLPPKPKSPHL | ≤ 0

target: SpHof1-2; experiment: as above
Procedure: as §1

Row | Binder | SPOT peptide array binding signal intensity
64 | QNTPPLPPKPKSPHL | 11.2

target: SpHof1-3; experiment: as above
Procedure: as §1

Row | Binder | SPOT peptide array binding signal intensity
65 | QNTPPLPPKPKSPHL | 28.8

target: SpHse1; experiment: as above
Procedure: as §1

Row | Binder | SPOT peptide array binding signal intensity
66 | QNTPPLPPKPKSPHL | 16

target: SpLsb1; experiment: as above
Procedure: as §1

Row | Binder | SPOT peptide array binding signal intensity
67 | QNTPPLPPKPKSPHL | 956

target: SpLsb4; experiment: as above
Procedure: as §1

Row | Binder | SPOT peptide array binding signal intensity
68 | QNTPPLPPKPKSPHL | 1280

target: SpMyo1; experiment: as above
Procedure: as §1

Row | Binder | SPOT peptide array binding signal intensity
69 | QNTPPLPPKPKSPHL | 19.5

target: SpNbp2; experiment: as above
Procedure: as §1

Row | Binder | SPOT peptide array binding signal intensity
70 | QNTPPLPPKPKSPHL | 42

target: SpPex13; experiment: as above
Procedure: as §1

Row | Binder | SPOT peptide array binding signal intensity
71 | QNTPPLPPKPKSPHL | 0.5

target: SpRvs167; experiment: as above
Procedure: as §1

Row | Binder | SPOT peptide array binding signal intensity
72 | QNTPPLPPKPKSPHL | 1090

target: SpSla1-D1-D2; experiment: as above
Procedure: as §1

Row | Binder | SPOT peptide array binding signal intensity
73 | QNTPPLPPKPKSPHL | ≤ 0

target: SpSla1-D3; experiment: as above
Procedure: as §1

Row | Binder | SPOT peptide array binding signal intensity
74 | QNTPPLPPKPKSPHL | 3
